A short description of test [1]: qHTS assay to identify small molecule antagonists of the estrogen receptor alpha (ER-alpha) signaling pathway using the BG1 cell line in the presence of 0.1 nM 17-beta-estradiol - cell viability counter screen (AID 1259241). Note: nearly all actives have a fitted effect of over 40% in size. A digest of the protocol:
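Live-cell protease activity (CellTiter-Fluor fluorescence, 30 min) was read in the same wells after VM7Luc4E2 cells had been exposed to compounds with 0.1 nM 17beta-estradiol for 22 hr at 37C.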

Test [2] in a line: qHTS assay to identify small molecule antagonists of the androgen receptor (AR) signaling pathway using the MDA cell line in the presence of 0.5 nM R1881 - cell viability counter screen (AID 1259242). Note: nearly all actives have a fitted effect of over 45% in size. An outline of the steps:
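Concentration-response screen of compounds for toxicity in MDA-kb2 reporter cells: 16 hr at 37C with 0.5 nM R1881, endpoint live-cell protease fluorescence measured in the reporter wells.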

The target of test [3] is Estrogen receptor (Homo sapiens) (UniProt P03372). The test can be described thus: qHTS assay to identify small molecule antagonists of the estrogen receptor alpha (ER-alpha) signaling pathway using the BG1 cell line in the presence of 0.1 nM 17-beta-estradiol (AID 1259244). Note: nearly all actives have a fitted effect of over 50% in size. Note: potency is the fitted concentration of half-maximal effect. A digest of the protocol:
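Compounds were tested against 0.1 nM (final) 17beta-estradiol in VM7Luc4E2 cells, which express full-length ER-alpha and an ERE-luciferase reporter; luminescence was recorded following 22 h exposure.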

Test [4] can be described thus: qHTS assay to identify small molecule phospholipidosis (PLD) inducers (AID 1259344; active = well fitted curve in the direction sought with a large enough effect; an effect the other way counts as inactive or inconclusive; note: potency is the fitted concentration of half-maximal effect). A digest of the protocol:
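After 4 h attachment on collagen I, HepG2 cells were dosed with compound alongside LipidTOX Red, kept 24 h at 37 C, fixed, and imaged for lamellar phospholipid pits.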

A short description of test [5]: qHTS assay to identify small molecule HDAC inhibitors (AID 1259364).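 Note: wild-type HCT-116 cells with endogenous class I/II HDAC activity; top concentration of the series differs between compounds; nearly all actives have a fitted effect of over 45% in size.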 An outline of the steps:
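Screening used wild-type human colon HCT-116 cells incubated overnight, dosed with compounds for 2 hours, and assayed with a homogeneous luminogenic HDAC I/II reagent for 30 minutes at room temperature.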

The nature of test [6]: qHTS assay to identify small molecule HDAC inhibitors - cell viability counter screen (AID 1259365). Note: series mostly up to about 92 µM; nearly all actives have a fitted effect of over 50% in size. An outline of the steps:
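HCT-116 (wild type), 1,500 cells/well, overnight 37C/5% CO2; compound in DMSO 2hr; CellTiter-Glo 30min RT; luminescence read.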

Test [7] can be described thus: qHTS assay to identify small molecule antagonists of the sonic hedgehog signaling (Shh) pathway - cell viability counter screen (AID 1259367). Note: nearly all actives have a fitted effect of over 55% in size. Note: potency is the fitted concentration of half-maximal effect. An outline of the steps: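 Conditioned medium drove Shh signaling in 3T3 Gli1-Luc cells exposed to compounds at 37C and 5% CO2. Viability was determined from CellTiter-Fluor fluorescence, with reagent incubated 1 hr after 23 hr of treatment.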

Test [8] is described as follows: qHTS assay to identify small molecule agonists of the sonic hedgehog signaling (Shh) pathway (AID 1259368; calls by dose curve;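 note: NIH/3T3-derived 3T3Gli1-Luc cells carrying a stable Gli1-driven firefly luciferase reporter; series mostly up to about 92 µM; nearly all actives have a fitted effect of over 15% in size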). A digest of the protocol:
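Hedgehog pathway agonism scored by increased firefly luciferase luminescence in 3T3Gli1-Luc cells treated 24 hr at 37 C; detection used a 30 min room-temperature reagent incubation.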

Test [9] is described as follows: qHTS assay to identify small molecule antagonists of the sonic hedgehog signaling (Shh) pathway (AID 1259369; calls by dose curve; note: nearly all actives have a fitted effect of over 45% in size; note: potency is the fitted concentration of half-maximal effect). A digest of the protocol: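 NIH/3T3 stable Gli1-Luc clone, 2,000 cells/well, 4hr settle; cpd + conditioned medium 24hr; Luc reagent 30min RT; luminescence.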
A short description of test [10]: qHTS assay to identify small molecule agonists of the androgen receptor (AR) signaling pathway in the presence of an antagonist - cell viability counter screen (AID 1259379). Note: nearly all actives have a fitted effect of over 25% in size. Note: potency is the fitted concentration of half-maximal effect. A digest of the protocol:
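MDA-kb2 viability measured by CellTiter-Fluor fluorescence in the same wells as the luciferase signal; nilutamide 3.0uM final; 15-point compound titration; 16 hr at 37C.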

A short description of test [11]: qHTS assay to identify small molecule antagonists of the estrogen receptor beta (ER-beta) signaling pathway - cell viability counter screen (AID 1259382). Note: nearly all actives have a fitted effect of over 55% in size. Note: potency is the fitted concentration of half-maximal effect. An outline of the steps: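 Readout: luminescence, CellTiter-Glo, same wells as bla assay. System: ER-beta-UAS-bla GripTite HEK293T, 2% charcoal-stripped FBS. Exposure: compounds plus 1nM 17-beta-estradiol, 16 hr, 37C.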

The target in test [12] is Estrogen receptor (Homo sapiens) (UniProt P03372). Description: qHTS assay to identify small molecule agonists of the estrogen receptor alpha (ER-alpha) signaling pathway in the presence of an antagonist (AID 1259383; calls by dose curve; note: nearly all actives have a fitted effect of over 15% in size; note: potency is the fitted concentration of half-maximal effect; for activation: top concentration of the series differs between compounds). An outline of the steps:
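Quantitative HTS confirmation: compounds titrated at 15 concentrations onto estrogen-deprived VM7Luc4E2 cells carrying a four-ERE luciferase construct, with ICI-182,780 present at 10.0nM final. Signal is luminescence after 22hr exposure.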

The nature of test [13]: qHTS assay to identify small molecule agonists or antagonists of the thyroid stimulating hormone receptor (TSHR) signaling pathway - wild type cell line counter screen (AID 1259384; calls by dose curve). An outline of the steps: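 Wild-type HEK293 cells were plated 18 h at 37 C/5% CO2, pin-dosed with compound plus Ro20-1724 medium, held 30 min at room temperature, then given cAMP-d2 and anti-cAMP-cryptate; fluorescence was read after 1 h. Fifteen concentrations, triplicate.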

Test [14] deals with Thyrotropin receptor (Homo sapiens) (UniProt P16473). The test can be described thus: qHTS assay to identify small molecule antagonists of the thyroid stimulating hormone receptor (TSHR) signaling pathway (AID 1259385; calls by dose curve; note: nearly all actives have a fitted effect of over 20% in size). An outline of the steps: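 TSHR-HEK293 cells were plated and held 18 h at 37C/5% CO2, then given compound plus Ro20-1724 and stimulated with TSH at 1.5 ng/mL final. After 30 min at room temperature, cAMP was detected with cAMP-d2/anti-cAMP-cryptate (1 h) by fluorescence.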

Test [15] has as its target Androgen receptor (Homo sapiens) (UniProt P10275). The test can be described thus: qHTS assay to identify small molecule antagonists of the androgen receptor (AR) signaling pathway using the MDA cell line in the presence of 0.5 nM R1881 (AID 1259243). Note: nearly all actives have a fitted effect of over 50% in size. Note: potency is the fitted concentration of half-maximal effect. An outline of the steps: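 With R1881 held at 0.5 nM (final), compound effects on MMTV-luciferase expression in MDA-kb2 cells were scored by luminescence after a 16 hr, 37C incubation.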

Test [16] can be described thus: qHTS assay to identify small molecule agonists of the sonic hedgehog signaling (Shh) pathway - cell viability counter screen (AID 1259366). Note: nearly all actives have a fitted effect of over 50% in size. Note: potency is the fitted concentration of half-maximal effect. A digest of the protocol:
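CellTiter-Fluor fluorescence read-out, 1 hr at 37C, added after 23hr compound exposure. Cells: 3T3 Gli1-Luc, an NIH/3T3 clone with stably integrated Gli1-Luc reporter, plated 4hr before compound.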

A short description of test [17]: qHTS assay to identify small molecule agonists of the estrogen receptor beta (ER-beta) signaling pathway - cell viability counter screen (AID 1259380). Note: nearly all actives have a fitted effect of over 30% in size. Note: potency is the fitted concentration of half-maximal effect. An outline of the steps:
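Measured: luminescence from CellTiter-Glo after 30 min at room temperature, added to wells already read for the LiveBLAzer FRET reporter (2 hr substrate); ER-beta-UAS-bla HEK293T cells had 16 hr compound treatment at 37C, 5% CO2.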

For test [18], the target named is Androgen receptor (Homo sapiens) (UniProt P10275). The test can be described thus: qHTS assay to identify small molecule agonists of the androgen receptor (AR) signaling pathway in the presence of an antagonist (AID 1259381; calls by dose curve; note: nearly all actives have a fitted effect of over 15% in size). A digest of the protocol:
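Luminescent ONE-Glo read, 30min at room temperature, follows 16hr compound exposure (15 concentrations) of MDA-kb2 cells at 37C, 0% CO2, with nilutamide added at 3.0uM final.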

In test [19] the target is Estrogen receptor beta (Homo sapiens) (UniProt Q92731). Description: qHTS assay to identify small molecule agonists of the estrogen receptor beta (ER-beta) signaling pathway (AID 1259377; active = well fitted activation curve with a large enough effect in the signal ratio in the repeat runs, not every such curve was filed as active; the % refers to the signal ratio). An outline of the steps: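 Beta-lactamase reporter readout: fluorescence of LiveBLAzer B/G FRET substrate after 2 h at room temperature, following 16 h compound treatment of ER-beta-UAS-bla HEK293T cells at 37C in 2% charcoal-stripped FBS medium.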

The target is the same in test [20]. Description: qHTS assay to identify small molecule antagonists of the estrogen receptor beta (ER-beta) signaling pathway (AID 1259378; active = well fitted inhibition curve with a large enough effect in the signal ratio in the repeat runs, not every such curve was filed as active; the % refers to the signal ratio; note: potency is the fitted concentration of half-maximal effect). An outline of the steps:
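ER-beta-UAS-bla HEK293T (GripTite) cells in 2% charcoal-stripped FBS medium were preincubated 6 hr at 37C, dosed with compound, then stimulated with 1 nM E2 (final) for 16 hr; beta-lactamase reporter read by B/G FRET fluorescence after 2 hr substrate loading.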

Several values for one entry are separate records, joined by “and”; a condition that tells them apart may be missing. Equal entries are not always repeated. Results filed as inconclusive are left out. A structure can be active in one record and inactive in another. Activity calls are given as the source filed them. Unless noted, calls come from the whole dose curve; as a rule, active = well fitted curve in the direction sought with a large enough effect in the repeat runs; inconclusive = weak or mixed curves; inactive = no such curve, though single readings can be large; an effect the other way counts as inactive or inconclusive.

Androgen receptor (Homo sapiens), sequence (P10275 whole entry, looked up): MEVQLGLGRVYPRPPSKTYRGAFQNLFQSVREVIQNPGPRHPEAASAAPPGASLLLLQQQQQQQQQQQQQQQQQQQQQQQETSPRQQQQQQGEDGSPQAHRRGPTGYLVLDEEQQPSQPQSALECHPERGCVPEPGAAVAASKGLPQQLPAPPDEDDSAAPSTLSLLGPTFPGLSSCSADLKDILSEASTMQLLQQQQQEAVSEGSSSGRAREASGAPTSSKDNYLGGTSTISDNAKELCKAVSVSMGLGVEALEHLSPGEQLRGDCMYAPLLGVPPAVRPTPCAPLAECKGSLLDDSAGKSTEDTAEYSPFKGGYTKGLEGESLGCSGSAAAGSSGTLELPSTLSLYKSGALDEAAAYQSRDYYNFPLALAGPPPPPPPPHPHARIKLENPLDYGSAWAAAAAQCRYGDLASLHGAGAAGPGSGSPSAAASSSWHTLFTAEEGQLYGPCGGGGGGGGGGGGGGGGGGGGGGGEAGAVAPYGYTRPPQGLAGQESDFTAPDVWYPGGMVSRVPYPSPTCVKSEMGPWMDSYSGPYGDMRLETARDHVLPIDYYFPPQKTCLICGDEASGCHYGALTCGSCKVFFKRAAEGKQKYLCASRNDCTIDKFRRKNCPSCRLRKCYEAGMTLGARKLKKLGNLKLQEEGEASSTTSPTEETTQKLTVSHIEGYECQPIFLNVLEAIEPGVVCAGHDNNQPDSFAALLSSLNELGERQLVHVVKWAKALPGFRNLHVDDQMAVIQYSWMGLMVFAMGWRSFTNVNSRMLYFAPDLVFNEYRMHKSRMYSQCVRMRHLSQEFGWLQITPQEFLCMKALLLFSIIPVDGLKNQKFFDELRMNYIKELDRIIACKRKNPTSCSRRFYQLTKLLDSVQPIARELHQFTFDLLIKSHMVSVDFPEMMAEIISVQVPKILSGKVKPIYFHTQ
Thyrotropin receptor (Homo sapiens), sequence (P16473 whole entry, looked up): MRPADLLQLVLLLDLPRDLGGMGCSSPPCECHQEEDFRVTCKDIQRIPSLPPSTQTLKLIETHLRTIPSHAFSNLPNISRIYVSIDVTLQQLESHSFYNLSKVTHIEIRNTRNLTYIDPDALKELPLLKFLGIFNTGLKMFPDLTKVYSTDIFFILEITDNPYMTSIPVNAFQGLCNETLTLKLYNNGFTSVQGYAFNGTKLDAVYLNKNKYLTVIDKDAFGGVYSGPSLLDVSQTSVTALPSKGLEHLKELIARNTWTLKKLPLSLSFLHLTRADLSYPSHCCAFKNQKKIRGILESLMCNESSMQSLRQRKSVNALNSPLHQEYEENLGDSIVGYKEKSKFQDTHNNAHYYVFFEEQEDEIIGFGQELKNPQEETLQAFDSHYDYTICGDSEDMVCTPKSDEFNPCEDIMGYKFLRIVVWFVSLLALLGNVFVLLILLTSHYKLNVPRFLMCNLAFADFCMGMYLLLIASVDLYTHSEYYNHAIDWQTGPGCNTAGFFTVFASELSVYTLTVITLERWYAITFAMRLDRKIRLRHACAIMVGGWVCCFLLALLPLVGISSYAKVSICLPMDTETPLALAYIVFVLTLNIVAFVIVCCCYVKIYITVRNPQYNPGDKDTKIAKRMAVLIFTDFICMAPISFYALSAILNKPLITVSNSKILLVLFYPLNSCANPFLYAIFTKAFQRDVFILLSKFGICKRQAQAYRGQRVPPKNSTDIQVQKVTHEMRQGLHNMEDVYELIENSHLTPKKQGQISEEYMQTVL
Estrogen receptor (Homo sapiens), sequence (P03372 whole entry, looked up): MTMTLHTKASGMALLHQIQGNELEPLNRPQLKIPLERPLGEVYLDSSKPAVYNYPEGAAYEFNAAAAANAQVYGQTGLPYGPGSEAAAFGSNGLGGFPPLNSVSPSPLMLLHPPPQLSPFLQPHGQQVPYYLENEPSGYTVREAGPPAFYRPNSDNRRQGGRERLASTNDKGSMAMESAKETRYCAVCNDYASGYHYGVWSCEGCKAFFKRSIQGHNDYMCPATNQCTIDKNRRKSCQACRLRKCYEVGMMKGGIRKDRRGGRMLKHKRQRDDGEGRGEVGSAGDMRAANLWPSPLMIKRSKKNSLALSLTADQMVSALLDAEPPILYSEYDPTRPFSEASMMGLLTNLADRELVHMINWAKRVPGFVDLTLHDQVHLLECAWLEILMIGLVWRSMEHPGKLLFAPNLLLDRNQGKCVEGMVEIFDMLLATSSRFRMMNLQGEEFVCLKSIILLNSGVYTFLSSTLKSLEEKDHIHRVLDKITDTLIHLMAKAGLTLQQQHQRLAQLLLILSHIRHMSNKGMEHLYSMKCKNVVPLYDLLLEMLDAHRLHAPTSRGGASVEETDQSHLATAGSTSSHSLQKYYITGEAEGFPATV
Estrogen receptor beta (Homo sapiens), sequence (Q92731 whole entry, looked up): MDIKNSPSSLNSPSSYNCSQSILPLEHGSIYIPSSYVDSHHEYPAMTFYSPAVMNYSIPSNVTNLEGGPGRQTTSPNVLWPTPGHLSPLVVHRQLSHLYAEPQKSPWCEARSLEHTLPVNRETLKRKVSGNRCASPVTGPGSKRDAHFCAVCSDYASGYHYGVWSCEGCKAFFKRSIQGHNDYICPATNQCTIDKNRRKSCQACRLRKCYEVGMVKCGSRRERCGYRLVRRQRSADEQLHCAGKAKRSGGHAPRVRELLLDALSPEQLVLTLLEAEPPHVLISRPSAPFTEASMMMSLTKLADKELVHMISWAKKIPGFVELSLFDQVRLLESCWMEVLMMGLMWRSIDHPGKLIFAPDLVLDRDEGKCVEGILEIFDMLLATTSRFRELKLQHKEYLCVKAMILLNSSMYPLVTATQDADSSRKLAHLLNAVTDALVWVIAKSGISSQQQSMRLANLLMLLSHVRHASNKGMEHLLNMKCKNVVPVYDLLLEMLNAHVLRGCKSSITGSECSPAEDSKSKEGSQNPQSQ

As to `C#C[C@]1(O)CC[C@H]2[C@@H]3CCC4=CC(=O)CC[C@@H]4[C@H]3CC[C@@]21CC`, the Potency entry in test [1], in [2], in test [3], in [4], in [5] and in test [7] was “inactive” each time. Besides, the Potency entry in test [10], in [11] and in [13] was “inactive” in each case. In addition, the compound was called inactive in test [6], in test [8] and in test [14]. In addition, the Potency in test [9] was 17.2 µM (active) and 13.7 µM (active); in [12] it was 6.87 µM (active) and 8.63 µM (active) and 8.41 µM (active).
For `NCCNc1cccc2ccccc12`, the Potency result in [1], in test [2], in test [5] and in test [7] was “inactive” throughout. Besides, the Potency in [15] was 68.5 µM (active) and inactive; in test [16], 61.1 µM (active) and inactive; in test [9], 61.1 µM (active) and 37.6 µM (active) and inactive; in test [10], 54.4 µM (active) and 59.6 µM (active) and inactive; in test [17], 54.4 µM (active) and 59.6 µM (active); in test [11], 24.3 µM (active) and 59.6 µM (active) and inactive. The compound was called inactive in test [8] and in test [18].
As for `COCCOCCOC`, the Potency result in [1], in test [2], in [15], in test [3], in [5] and in test [16] was “inactive” each time. Moreover, the Potency result in test [7], in [9], in test [20], in test [10], in test [11] and in test [12] was “inactive” each time. Besides, the Potency entry in [13] is “inactive”. Further, the compound was called inactive in test [6], in test [8], in [19] and in test [18].
Take `O=C1OC(c2ccc(O)cc2)(c2ccc(O)cc2)c2ccccc21`: the Potency result in [1], in [2], in [4], in [5], in test [10] and in test [11] was “inactive” each time. Moreover, the Potency result in test [13] is “inactive”. The Potency in test [15] was 48.6 µM (active) and inactive; in [7], 54.1 µM (active) and inactive; in [20], 15.4 µM (active); in test [17] it was 54.1 µM (active) and inactive. The compound was classed as inactive in [6], in test [8], in [18] and in [14].
With `OC[C@@H](O)[C@@H](O)[C@H](O)[C@H](O)CO`, the Potency result in test [1], in test [2], in test [3], in test [4], in test [5] and in [7] was “inactive” throughout. In addition, the Potency result in test [9], in test [10], in [17], in test [11], in test [12] and in test [13] was “inactive” each time. The result in test [6], in test [8] and in test [14] was inactive.
Take `COc1cc2c(c(OC)c1OC)-c1ccc(OC)c(=O)cc1[C@@H](NC(C)=O)CC2`: the Potency result in [1], in [2], in [15], in test [5], in test [20] and in test [10] was “inactive” each time. Besides, the Potency entry in test [11] and in test [12] was “inactive” throughout. For the same compound, the Potency was 27 µM (active) in test [3]; 0.708 µM (active) in [4]; “inactive and 48.6 nM (active) and 376 nM (active)” in test [7]; 1.7 nM (active) and 2.4 nM (active) in [9]. For the same compound, the result in [6], in test [8], in [19] and in test [18] was inactive.
`Cc1cccc(Nc2cc(Cl)nc(SCC(=O)O)n2)c1C`: the Potency entry in test [1], in [2], in test [15], in test [3], in test [4] and in test [5] was “inactive” throughout. The Potency result in test [16], in test [7], in [10], in test [17], in test [11] and in test [12] was “inactive” throughout. The Potency result in test [13] was “inactive”. In addition, the outcome in test [8] and in test [18] was inactive.
